Assay outcomes: PubChem, National Center for Advancing Translational Sciences (NCATS)
L3MBTL1 block: qHTS Assay for the Inhibitors of L3MBTL1; Lethal(3)malignant brain tumor-like protein 1 (Homo sapiens), Q9Y468; AlphaScreen L3MBTL1–H3K9me1 peptide binding; Potency, µM (series often up to 57.1 µM), most hits filed as inhibitors; 0.66% of 230,000 active; further: nearly all actives have a fitted effect of over 60% in size
Target sequence (Q9Y468 whole entry, looked up): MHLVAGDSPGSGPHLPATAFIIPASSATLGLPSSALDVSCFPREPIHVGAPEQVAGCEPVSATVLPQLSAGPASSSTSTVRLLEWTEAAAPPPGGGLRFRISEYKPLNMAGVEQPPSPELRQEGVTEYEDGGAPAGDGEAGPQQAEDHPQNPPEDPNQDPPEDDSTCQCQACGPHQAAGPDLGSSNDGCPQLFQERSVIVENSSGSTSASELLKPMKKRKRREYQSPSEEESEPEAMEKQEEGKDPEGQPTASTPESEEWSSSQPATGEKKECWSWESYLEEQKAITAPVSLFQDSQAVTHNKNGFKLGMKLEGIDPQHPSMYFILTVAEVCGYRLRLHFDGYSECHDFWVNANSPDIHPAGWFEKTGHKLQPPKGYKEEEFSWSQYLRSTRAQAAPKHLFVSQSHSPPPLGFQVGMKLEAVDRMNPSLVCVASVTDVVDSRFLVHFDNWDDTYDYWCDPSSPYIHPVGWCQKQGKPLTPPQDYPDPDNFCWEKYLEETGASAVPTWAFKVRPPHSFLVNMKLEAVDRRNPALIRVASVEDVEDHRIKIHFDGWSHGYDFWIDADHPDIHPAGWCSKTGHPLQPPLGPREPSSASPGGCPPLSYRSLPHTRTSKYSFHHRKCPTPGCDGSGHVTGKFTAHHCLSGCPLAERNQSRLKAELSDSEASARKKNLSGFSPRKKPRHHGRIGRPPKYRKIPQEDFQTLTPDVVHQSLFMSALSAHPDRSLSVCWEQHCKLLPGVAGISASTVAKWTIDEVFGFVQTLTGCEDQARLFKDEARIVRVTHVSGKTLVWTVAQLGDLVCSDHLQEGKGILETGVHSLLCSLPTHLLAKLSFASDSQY
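AlphaScreen proximity signal between nickel-chelate acceptor and streptavidin donor beads (final 10 ug/mL) reports binding of 50 nM L3MBTL1 to 75 nM biotin-H3 K9me1 peptide; complex incubated with compounds 30 min at room temperature; cefsulodin titration as control.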
G9a inh: qHTS Assay for Inhibitors of Histone Lysine Methyltransferase G9a; Histone-lysine N-methyltransferase EHMT2 (Homo sapiens), Q96KQ7; G9a H3K9 monomethylation, AlphaScreen, 2 h; Potency, µM (doses to about 102 µM), actives largely listed as inhibitors; 8.8% of 350,000 active; AID 504332, 2011; further: nearly all actives have a fitted effect of over 75% in size
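G9a (20 nM) was preincubated 15 min with compound, then reacted 2 h at room temperature with 500 nM biotin-H3K9 peptide and 20 µM SAM. Monomethyl-H3K9 detected by AlphaScreen using anti-H3K9me1 antibody.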
Sfp inh: qHTS Assay for Inhibitors of Bacillus subtilis Sfp phosphopantetheinyl transferase (PPTase); Potency, µM, usual class: inhibitors; AID 1490, 2009; Biochemical Sfp PPTase activity, qHTS; 3.5% of 310,000 active;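 further: the enzyme is Sfp with the accession as filed and its product quenches rhodamine fluorescence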
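Sfp 15 nM + cpd, 15 min RT; start w/ rhodamine-CoA 5 uM, BHQ-2-YbbR 12.5 uM (final); 50 mM Hepes pH 7.6, 10 mM MgCl2, 0.01% NP-40, 0.01% BSA; read 525/598 nm at 0 and 30 min.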
JMJD2A Tudor inh: qHTS Assay for Inhibitors of JMJD2A-Tudor Domain; Lysine-specific demethylase 4A (Homo sapiens), O75164; AlphaScreen JMJD2A-Tudor / H3K4me3 peptide binding; Potency, µM (series often up to 114 µM), hits mostly inhibitors; 4.4% of 390,000 active; further: nearly all actives have a fitted effect of over 50% in size
BAZ2B inh: qHTS Assay for Inhibitors of BAZ2B; Bromodomain adjacent to zinc finger domain protein 2B (Homo sapiens), Q9UIF8; 4.4% of 360,000 active; AlphaScreen BAZ2B-H3K14Ac peptide displacement; Potency, µM (titrated, usually from 114 µM), most hits filed as inhibitors; AID 504333, 2011; further: nearly all actives have a fitted effect of over 60% in size
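Compounds, titrated to a top concentration of 110 uM, were incubated 30 min at room temperature with preformed BAZ2B/acetyl-K14 H3 peptide complex (50 nM each). Proximity signal was measured by AlphaScreen after 20 min with beads.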
HP1b binding inh: HTS for Inhibitors of HP1-beta Chromodomain Interactions with Methylated Histone Tails; Chromobox protein homolog 1 (Homo sapiens), P83916; AlphaScreen HP1-beta / biotin-H3K9me3 peptide binding; Potency, µM (doses to about 114 µM), most hits filed as inhibitors; 0.56% of 390,000 active; AID 540317, 2011; further: nearly all actives have a fitted effect of over 70% in size
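AlphaScreen: HP1-beta (50 nM) preformed 30 min with biotin-H3(1-18)K9me3 peptide (50 nM) in PBS pH 7.4, 0.01% Tween-20. Compound added for 30 min at RT, then streptavidin donor/nickel chelate acceptor beads (10 ug/mL) for 30 min.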
Hits are given with their value; ! = not active in a repeat; [ ] = dose if it differs, or a comment. Sampled rows, rich in hits. Any-hit rate of the full collection: about 12%. The call rests on the fitted dose curve; in most records, active means well fitted curve in the direction sought with a large enough effect; inconclusive means small, poorly fitted or top-dose-only effect, or another doubt; inactive means no such curve, though single readings can be large; an effect the other way counts as inactive or inconclusive.

O=c1c(/C=N/N2CCOCC2)c(C(F)(F)F)[nH]n1-c1ccccc1 was read as L3MBTL1 block inactive, G9a inh 40µM, Sfp inh inactive, JMJD2A Tudor inh inactive, BAZ2B inh inactive and HP1b binding inh inactive.
O=C(Nc1ccc(Br)cc1)c1ccc2ncsc2c1 was read as G9a inh 45µM, Sfp inh inconclusive, JMJD2A Tudor inh inactive, BAZ2B inh inactive and HP1b binding inh inactive.
Screening Cc1cc([N+](=O)[O-])ccc1N=Nc1c(N)[nH]n(-c2ccccc2)c1=O returned L3MBTL1 block inactive, G9a inh inconclusive, Sfp inh inactive, JMJD2A Tudor inh inactive, BAZ2B inh inactive and HP1b binding inh inconclusive.
`COc1ccc(-c2c3c(=O)n(C)c(=O)n(C)c3c3c(-c4ccc(C)cc4)nc4ccccc4n23)cc1` gave G9a inh inactive, JMJD2A Tudor inh inactive, BAZ2B inh inactive and HP1b binding inh inactive.
`Cc1ccc(NC(=O)c2sc(=S)n(-c3cc(C)ccc3F)c2N)cc1` gave G9a inh 8.91µM, Sfp inh 50.1µM, JMJD2A Tudor inh inconclusive, BAZ2B inh inconclusive and HP1b binding inh inconclusive.
Screening CCCCN(C)CC(O)Cn1cc(/C=C/C(=O)c2ccc(Br)cc2)c2ccccc21 (stereo unspecified) returned G9a inh inactive, JMJD2A Tudor inh 70.8µM, BAZ2B inh inconclusive and HP1b binding inh inactive.
Cc1ccc(SC(CC(=O)c2ccc(C)cc2)C(=O)O)cc1 (stereo unspecified) was read as G9a inh inactive, Sfp inh 11µM, JMJD2A Tudor inh inactive, BAZ2B inh inactive and HP1b binding inh inactive.
`CCC(C(=O)NCC1CCCO1)N(Cc1ccccc1)C(=O)CNS(=O)(=O)c1ccccc1` (stereo unspecified) gave G9a inh inactive, Sfp inh inactive, JMJD2A Tudor inh inactive, BAZ2B inh inactive and HP1b binding inh inactive.
CC(O)CN(C)C (stereo unspecified) was read as G9a inh inactive[12.7 µM] and Sfp inh inactive.
`COc1ccc(/C=c2\sc3nc(-c4ccccc4OC)nn3c2=O)c(OC)c1` gave L3MBTL1 block inactive, G9a inh inactive[12.7 µM], Sfp inh inactive, JMJD2A Tudor inh 89µM, BAZ2B inh inactive and HP1b binding inh inactive.
`COc1ccc(C(=O)N2CCC(C(=O)Nc3ccc(Cl)cc3)CC2)cc1` gave G9a inh inactive, JMJD2A Tudor inh inactive, BAZ2B inh inactive and HP1b binding inh inactive.
c1ccc(N=Nc2ccc3cccccc2-3)cc1 was read as JMJD2A Tudor inh 3.98µM and HP1b binding inh 3.98µM.
Screening COc1cc(/C=C2\SC(=O)N(CCN)C2=O)ccc1OS(=O)(=O)c1cc(C)ccc1C returned G9a inh 28µM, Sfp inh inactive, JMJD2A Tudor inh 28µM, BAZ2B inh inconclusive and HP1b binding inh inconclusive.
COC(=O)[C@H](C)N(Cc1ccc(Cl)c(Cl)c1)S(=O)(=O)CCN1CCN(c2ccccc2)CC1 was read as L3MBTL1 block inactive, JMJD2A Tudor inh inactive and HP1b binding inh inactive.
For Cc1cccc(OCC(=O)Nc2ccc3c(c2)nc(CN2CCCCC2)n3C)c1 the results were G9a inh 32µM, Sfp inh inactive, JMJD2A Tudor inh 89µM!, BAZ2B inh inconclusive and HP1b binding inh inactive.
`CCOc1cc(/C=C(\C#N)C(N)=O)ccc1OCc1c(C)no[n+]1[O-]` gave L3MBTL1 block inactive, G9a inh inactive, Sfp inh inactive, JMJD2A Tudor inh inactive, BAZ2B inh inactive and HP1b binding inh inactive.
For CN(C)c1ccc(Nc2ncnc3ccc(Br)cc23)cc1 the results were L3MBTL1 block inactive, G9a inh 10µM, Sfp inh inconclusive, JMJD2A Tudor inh 45µM, BAZ2B inh 45µM and HP1b binding inh inconclusive.
Screening O=C(Nc1ccc(N2CCCC2)cc1)c1ccccc1[N+](=O)[O-] returned L3MBTL1 block inactive, G9a inh 13µM, Sfp inh inactive, JMJD2A Tudor inh inactive, BAZ2B inh inactive and HP1b binding inh inactive.
Screening C/C=C\C(=O)Nc1cccc(C2=NOC3(C2)C[C@@H](C(N)=O)N(C(=O)C2(C)CC2)C3)c1 (stereo partly specified) returned G9a inh inactive[12.7 µM], Sfp inh inactive, JMJD2A Tudor inh inactive, BAZ2B inh inactive and HP1b binding inh inactive.
For Cc1cccc(/C=C2\CCC(=C3SCCCS3)C2=O)c1 the results were L3MBTL1 block inactive, G9a inh 50µM, Sfp inh inactive, JMJD2A Tudor inh 45µM, BAZ2B inh 10µM and HP1b binding inh 16µM.
Screening Nc1cc(=O)[nH]c(SCC(=O)Nc2ncc(C(F)(F)F)cc2Cl)n1 returned L3MBTL1 block inactive, G9a inh inactive, Sfp inh inactive, JMJD2A Tudor inh inactive, BAZ2B inh inactive and HP1b binding inh inactive.
COc1ccccc1N1C(=O)c2ccccc2C1=O was read as JMJD2A Tudor inh inactive.
Screening O=C1[C@@H]2CSCN2C(=O)CN1Cc1ccc(F)cc1 returned G9a inh inactive, Sfp inh inactive, JMJD2A Tudor inh inactive, BAZ2B inh inactive and HP1b binding inh inactive.
`COc1ccc(CCc2nnc(NS(C)(=O)=O)s2)cc1` gave L3MBTL1 block inactive, G9a inh inconclusive, Sfp inh inactive, JMJD2A Tudor inh inactive, BAZ2B inh inactive and HP1b binding inh inactive.
CCCc1nn2c(=O)cc(COC(=O)c3ccc(NC(=O)COc4ccccc4F)cc3)nc2s1 was read as G9a inh inactive, JMJD2A Tudor inh inactive, BAZ2B inh inactive and HP1b binding inh inactive.
For N#Cc1ccc(OC(=O)c2cnccn2)cc1 the results were G9a inh 32µM, Sfp inh inactive, JMJD2A Tudor inh inconclusive, BAZ2B inh 79µM and HP1b binding inh inactive.
CC(C)C[C@@H](CC(=O)N[C@@H](CCCN)CC(=O)N[C@@H]1CCCC[C@H]1C(=O)N[C@H](CC(=O)N[C@@H](CCC(=O)O)CC(=O)O)CC(C)C)NC(=O)[C@@H]1CCCC[C@H]1N was read as Sfp inh inactive.
For CCOc1ccc(S(=O)(=O)Nc2ccc(O)c(Sc3ncn[nH]3)c2)cc1 the results were L3MBTL1 block inactive, G9a inh 22.4µM, Sfp inh inactive, JMJD2A Tudor inh inactive, BAZ2B inh inactive and HP1b binding inh inactive.
`C=CCc1ccccc1OCC(O)CNC1CCCC1` (stereo unspecified) gave G9a inh inactive, Sfp inh inactive, JMJD2A Tudor inh inactive, BAZ2B inh inactive and HP1b binding inh inactive.
